Inconclusive results are not listed. Calls of active or inactive are those of the source. The call rests on the fitted dose curve; in most records, active means well fitted curve in the direction sought with a large enough effect; inconclusive means small, poorly fitted or top-dose-only effect, or another doubt; inactive means no such curve, though single readings can be large; an effect the other way counts as inactive or inconclusive.
Key:
[1] = system: CRL-7250; assay: Cytotoxic Profiling of Annotated Libraries Using Quantitative High-Throughput Screening (AID 1296008); settings: Five cell lines viability, CellTiter-Glo ATP luminescence, 48-72 h; max response: hits give low values; further: nearly all actives have a fitted effect of over 60% in size; on max response: on the % scale 0 is the no-effect control and ±100 the full control effect
In short: (§1)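 Cytotoxicity was measured as CellTiter-Glo ATP luminescence, read after 10 min at room temperature. Compound treatment of the cells lasted 48 or 72 hr at 37 degrees Celsius in a qHTS format.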

[2] = system: HEK293; assay: as above; settings: Five cell lines viability, CellTiter-Glo ATP luminescence, 48-72 h; max response: hits give low values
In short: as §1

[3] = system: HaCat; assay: as above; settings: Five cell lines viability, CellTiter-Glo ATP luminescence, 48-72 h; max response: hits give low values
In short: as §1

[4] = system: KB-3-1; assay: as above; settings: Five cell lines viability, CellTiter-Glo ATP luminescence, 48-72 h; max response: hits give low values
In short: as §1

[5] = system: NIH3T3; assay: as above; settings: Five cell lines viability, CellTiter-Glo ATP luminescence, 48-72 h; max response: hits give low values
In short: as §1

[6] = system: HACAT; assay: qHTS assay to identify novel small-molecules to repurpose for Merkel cell carcinoma treatment (AID 1296009); settings: MCC and control cell lines, CellTiter-Glo viability, 72 h; at 44.8 µM (top of the series) unless noted; further: nearly all actives have a fitted effect of over 60% in size
In short: (§2)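 72 hr, 37 degree celsius; NPC 8-pt / MIPE 11-pt dose response; compound pinned in DMSO; CellTiter-Glo, 10 min RT, luminescence; normalized to no-cell and DMSO controls.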

[7] = system: NIH3T3; assay: as above; settings: MCC and control cell lines, CellTiter-Glo viability, 72 h; at 44.8 µM (top of the series) unless noted
In short: as §2

[8] = system: C33A; assay: Primary qHTS to identify gynecologic anti-cancer compounds using libraries of approved drugs and bioactive compounds (AID 1345084); settings: Gynecologic cancer cell panel viability, ATPlite luminescence, 48 h; series mostly up to 57.5 µM; further: on the % scale 0 is the no-effect control and ±100 the full control effect; nearly all actives have a fitted effect of over 55% in size
In short: (§3)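 Cells, 1,000 per well, were allowed to settle for 16 h at 37 C before compound addition. Five concentrations were tested for 48 h, and viability was read by ATPlite luminescence after 15 min at room temperature.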

[9] = system: CASKI; assay: as above; settings: Gynecologic cancer cell panel viability, ATPlite luminescence, 48 h; series mostly up to 57.5 µM
In short: as §3

[10] = system: Es-2; assay: as above; settings: Gynecologic cancer cell panel viability, ATPlite luminescence, 48 h; series mostly up to 57.5 µM
In short: as §3

[11] = system: HeLa; assay: as above; settings: Gynecologic cancer cell panel viability, ATPlite luminescence, 48 h; series mostly up to 57.5 µM
In short: as §3

[12] = system: Hek293T; assay: as above; settings: Gynecologic cancer cell panel viability, ATPlite luminescence, 48 h, control line for the selectivity index; series mostly up to 57.5 µM
In short: as §3

[13] = system: JEG-3; assay: as above; settings: Gynecologic cancer cell panel viability, ATPlite luminescence, 48 h; series mostly up to 57.5 µM
In short: as §3

[14] = system: OV90; assay: as above; settings: Gynecologic cancer cell panel viability, ATPlite luminescence, 48 h; series mostly up to 57.5 µM
In short: as §3

[15] = system: CAOV3; assay: as above; settings: Gynecologic cancer cell panel viability, ATPlite luminescence, 48 h; series mostly up to 57.5 µM
In short: as §3

CN1CCCC1Cc1c[nH]c2ccc(CCS(=O)(=O)c3ccccc3)cc12 (stereo not drawn)
inactive: outcome [1] | max response [2] -7.1% | outcome [3] | max response [4] 7.71% | outcome [5] | outcome [6] | outcome [7] | Potency [8] | outcome [9] | Potency [10] | Potency [11] | Potency [12] | Potency [13] | Potency [14]

Cc1ccccc1-n1nc(-c2c(-c3ccc(F)cc3)nn3c2NC[C@@H](CO)C3)ccc1=O
inactive: max response [1] 1.82% | max response [2] -7.72% | outcome [3] | max response [4] 1.64% | outcome [5] | outcome [6] | outcome [7] | Potency [8] | Potency [15] | outcome [9] | Potency [10] | Potency [12] | Potency [13] | Potency [14]

CC(=O)c1c(C)cccc1O[C@@H]1O[C@H](CO)[C@@H](O)[C@H](O)[C@H]1O
inactive: max response [1] 1.88% | max response [2] -3.42% | outcome [3] | max response [4] 7.75% | outcome [5] | outcome [6] | outcome [7] | Potency [8] | Potency [15] | outcome [9] | Potency [10] | Potency [11] | Potency [12] | Potency [13] | Potency [14]

O=C(O)c1cc(O[C@@H]2O[C@H](CO)[C@@H](O)[C@H](O)[C@H]2O)ccc1O
inactive: max response [1] -1.11% | max response [2] -8.21% | outcome [3] | max response [4] 1.47% | outcome [5] | outcome [6] | outcome [7] | Potency [8] | outcome [9] | Potency [10] | Potency [11] | Potency [12] | Potency [13] | Potency [14]

COc1cc(CC2COC(c3ccc(OC4OC(CO)C(O)C(O)C4O)c(OC)c3)C2CO)ccc1O (stereo not drawn)
inactive: outcome [1] | max response [2] 0.464% | outcome [3] | outcome [4] | outcome [5] | outcome [6] inactive [at 17.4 µM] | outcome [7] inactive [at 17.4 µM] | Potency [8] | Potency [15] | outcome [9] | Potency [10] | Potency [11] | Potency [12] | Potency [13] | Potency [14]

CC1(C)CC[C@]2(C(=O)O[C@@H]3O[C@H](CO)[C@@H](O)[C@H](O)[C@H]3O)CC[C@]3(C)C(=CCC4[C@@]5(C)C[C@@H](O)[C@H](O)[C@@](C)(CO)C5[C@H](O)C[C@]43C)C2C1 (stereo partly drawn)
inactive: max response [1] -10.1% | max response [2] -14.5% | outcome [3] | max response [4] -2.95% | outcome [5] | outcome [6] inactive [at 17.4 µM] | outcome [7] inactive [at 17.4 µM] | Potency [8] | Potency [15] | outcome [9] | Potency [10] | Potency [11] | Potency [12] | Potency [13] | Potency [14]

CCC(C)/C=C(C)/C=C/C1=CC2=C(Cl)C(=O)C(C)(OC(C)=O)C(=O)C2=CN1C(CCC(=O)O)C(=O)O (stereo not drawn)
inactive: max response [1] -2.2% | max response [2] -1.69% | outcome [3] | outcome [4] | outcome [5] | outcome [6] inactive [at 17.4 µM] | outcome [7] inactive [at 17.4 µM] | Potency [8] | Potency [15] | outcome [9] | Potency [10] | Potency [11] | Potency [13] | Potency [14]

C=C1CC[C@H]2[C@@](C)(CCC(OC3OC(CO)C(O)C(O)C3O)[C@@]2(C)CO)C1C(=O)CC1=CCOC1=O (stereo partly drawn)
inactive: outcome [1] | max response [2] -9.97% | outcome [3] | outcome [4] | outcome [5] | outcome [6] inactive [at 17.4 µM] | outcome [7] inactive [at 17.4 µM] | Potency [8] | outcome [9] | Potency [10] | Potency [11] | Potency [12] | Potency [13] | Potency [14]

CC[C@H](C)[C@H](NC(=O)[C@H](Cc1ccc(O)cc1)NC(=O)[C@@H](N)C(C)C)C(=O)N[C@@H](Cc1cnc[nH]1)C(=O)N1CCC[C@H]1C(=O)N[C@@H](Cc1ccccc1)C(=O)O
inactive: outcome [1] | max response [2] 0.716% | outcome [3] | outcome [4] | outcome [5] | outcome [6] inactive [at 4.96 µM] | outcome [7] inactive [at 4.96 µM] | activity change, negative = cytotoxicity [8] 19.1% [at 6.55 µM] | activity change, negative = cytotoxicity [9] -0.165% [at 6.55 µM] | activity change, negative = cytotoxicity [10] 0.0528% [at 6.55 µM] | activity change, negative = cytotoxicity [11] 25.4% [at 6.55 µM] | activity change, negative = cytotoxicity [12] 1.27% [at 6.55 µM] | activity change, negative = cytotoxicity [13] 1.86% [at 6.55 µM] | activity change, negative = cytotoxicity [14] -1.9% [at 6.55 µM]

O=[N+]([O-])c1cc(Cl)ccc1S(=O)(=O)N1CCN(Cc2ccccc2)CC1
inactive: max response [1] -3.5% | max response [2] -21.3% | outcome [3] | max response [4] -13.2% | outcome [5] | outcome [6] | outcome [7] | Potency [8] | Potency [15] | outcome [9] | Potency [10] | Potency [11] | Potency [13] | Potency [14]

Source: PubChem BioAssay (NCATS)
